About 3,700 (7%) of roughly 53,000 sequences were called active.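 How the source made its calls: active means gene knockdowns whose robust z-score for IL-1 alpha signal is at least 2 or at most -2, so actives lie on both sides; inactive means the rest.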 Shown is part of a subset that was picked to be rich in actives.
assay: Components of the Cytosolic LPS Sensing Pathway: Gene Identification via Genome-wide siRNA Screen; conditions: RAW264.7 macrophages, IL-1a HTRF, actives lie on both sides, screened at 100 nM (by protocol), cells primed 5 h with Pam3CSK4 first;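 further: robust z of the log signal after scaling to non-targeting control siRNA wells of the plate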
Summary of the method: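 Knockdown: 100 nM siRNA, 48h, RAW264.7. Stimulation: Pam3CSK4 5 h, then LipidA via TransIT-TKO 24 h. Output: supernatant IL-1a HTRF, negative-control-normalized, log robust z-score; viability by CellTiter-Glo.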

| Sequence | z-score |
| --- | --- |
| GGCUCUGUGCAGACAUUUCTT against Pop5 | -1.51 (inactive) |
| GGAGAAGCUCAUCUCUCUGTT against Rfx2 | -1.35 (inactive) |
| GGCUAUCACCUCCAACACCTT against Fkbp8 | -1.04 (inactive) |
| GGAGAUUGUGGAAAUGCUUTT against Skiv2l | 0.459 (inactive) |
| GGCCAGAGACAGUUAUCUUTT against Sptssb | 2.43 (active) |
| GGAAUCCUUUCCUAAAUUGTT against Lin9 | 0.745 (inactive) |
| GGUUUAUUGUAAUGGCUAATT against Olfr1271 | 0.452 (inactive) |
| GGGCUCGUAAAGAAAGAAGTT against Cep41 | -1.15 (inactive) |
| CCCAAAGCGUGACUGUCAATT against Sema4b | -0.623 (inactive) |
| GGAUAUGCCUCCCUUGAUGTT against Gstt3 | -2.4 (active) |
| UUUCAAUCUGUAGCUUUCCTT against Krt86 | 0.071 (inactive) |
| CGAUCUAGUCCGCCAUUACTT against Lck | -1.3 (inactive) |
| GGAGGAGCUUAGCCCUUUUTT against Bad | 2.28 (active) |
| GCCGGAAUCAAGAUUAUCATT against Foxm1 | -2.04 (active) |
| GGCAUUUGCACAGUUUAUGTT against Upp2 | -1.42 (inactive) |
| GGAAAUCCAUGAGAAGGUGTT against Ctbp2 | 0.732 (inactive) |
| GCAUAGAGGACUACAACGATT against Optc | 0.329 (inactive) |
| GGAUUUAGGCCUUAUCAUCTT against Atf3 | -2.12 (active) |
| GGAUUUGUAAGACUAAUCUTT against Xdh | 0.00453 (inactive) |
| GCCAUUCACUUAAUUCAGUTT against H2ac8 | -1.32 (inactive) |
| CCAUCUUGACAUCUCGUGUTT against Olfr592 | -1.9 (inactive) |
| GGUUCCUAUACCCAACGGUTT against Mrgpra7 | -1.07 (inactive) |

| Sequence | z-score |
| --- | --- |
| GCCUUAACCACAAUUAAAATT against Etfrf1 | -0.578 (inactive) |
| GCAAAUGUUGCCCAUCGUGTT against Ppp2r1b | 0.44 (inactive) |
| GGCGAGUUUUCCUCUUCAGTT against Sync | 1.08 (inactive) |
| GGUCAUGUUUCUCUCCCAATT against Veph1 | -2.11 (active) |
| CCGUUGAUAUCCACAUGAATT against Plod3 | 1.97 (inactive) |
| GCCAAGUACUCGUUUCCACTT against Wtap | 0.826 (inactive) |
| GGAGAUAAUCCUUGUCACGTT against Whamm | 0.592 (inactive) |
| GGAAGUUCCGUCGAUUUGATT against Cyp8b1 | -0.604 (inactive) |
| GGGUGAAAUCUAUCUCCAUTT against Agfg1 | -1.85 (inactive) |
| GCCUGAAGAGAGUCUUAUCTT against Bnip5 | 1.09 (inactive) |
| GCCAUUGGAGUAUAUCUUGTT against Olfr873 | -0.273 (inactive) |
| GGAGGUAGAAAUAAAUACUTT against Sva | 2.01 (active) |
| GGAACGCAAGAACAGAAUGTT against Rps24 | 0.585 (inactive) |
| GCACAUAUCACGCUACCUGTT against Lrrc75b | -0.0605 (inactive) |
| GUUUAACUACAACAAUGAGTT against Dcpp1 | 1.23 (inactive) |
| GGAAUUCUUAGCCAAUGCCTT against Gas2l1 | 0.396 (inactive) |
| CCAACUCUAAUAAUAACAGTT against Slc22a26 | 3.31 (active) |
| GCUGUUACUCAGCAGAGAGTT against Bach2 | -1.02 (inactive) |
| GGGUAUUUUACCACUACUUTT against Psg23 | 0.32 (inactive) |
| CCCAGACCAUACUACGGAUTT against Calb2 | -1.25 (inactive) |
| GGAAUGAAGCCUGAACAGATT against Strc | 0.151 (inactive) |
| GGUACCUUCAUCUUGGUGGTT against Olfr699 | -0.017 (inactive) |

| Sequence | z-score |
| --- | --- |
| GGAGACGGAGCUGUUAGAUTT against Plcb1 | -0.104 (inactive) |
| CCCUGCUCUCACUUGUUUATT against Olfr643 | -0.446 (inactive) |
| GGGAGGGAUGCAGUAAAUGTT against Acaa1a | -0.337 (inactive) |
| GGAAAAGUGGUGAACGACATT against Tm4sf4 | 0.798 (inactive) |
| CGGAUCCUACGGAAUUACGTT against Fpgs | 0.99 (inactive) |
| CGUCCCUAGUAUAAAAAGATT against Cxxc5 | -0.273 (inactive) |
| GCGAUUAUUUCGCUUUGGATT against Pcdha12 | -0.502 (inactive) |
| GGCUUGCUUUGCUUCCCUUTT against Med28 | -1.24 (inactive) |
| GCAUCUUAACACAUGUAAATT against Zfp369 | -0.834 (inactive) |
| GGAGAGCAAGGAGAACCAATT against Itga7 | 1.35 (inactive) |
| CGUGUUCAGCGUAGAAACUTT against Ttll1 | 0.283 (inactive) |
| CGGGAAGUAAACAUUUCCATT against Rassf6 | 0.527 (inactive) |
| CCAUAUACCCUUGAAUUCCTT against Tmem185b | 0.154 (inactive) |
| CCACCUAUUACAUGAUCUUTT against Rnf32 | -0.23 (inactive) |
| GGGCACAAAGAUAUGAAUATT against Lgals3bp | 0.147 (inactive) |
| GGUCCUACAGGAGAAGAUCTT against Tekt2 | -2.09 (active) |
| GGGUUCAAAACUAUGGAUATT against Stk26 | 0.575 (inactive) |
| GGGACGAUGUCACUAUUAATT against Myrip | 1.31 (inactive) |
| GGAUCUGGUACCCACCCAATT against Jak2 | -1.63 (inactive) |
| CCAUGACUACAACACAUACTT against Ndufv3 | -3.07 (active) |
| GGCAAGAGUGAAUUUAAGATT against Nt5e | -0.292 (inactive) |
| GCUGGAGACGUAUUUGUCCTT against Olfr294 | 2.17 (active) |

| Sequence | z-score |
| --- | --- |
| GGAGAAAGAAAGCAGUUUUTT against 2310067E19Rik | 1.55 (inactive) |
| GGACAUUUUAAUGUGCUCATT against Erlin2 | 0.0602 (inactive) |
| CGGAAGAACUACAAGUCGATT against Sipa1l3 | 2.09 (active) |
| CCACGAUAGCACCUAUUUUTT against Gucy2c | -0.405 (inactive) |
| GCACUAAAUCCUUUGAUAUTT against Olfr307 | 1.08 (inactive) |
| CCACCAUUUACUGAGUUUATT against Scn2b | -0.324 (inactive) |
| GCACAACAUCACGGUGAACTT against Adcy5 | -0.672 (inactive) |
| GGCAACUAAGGCUAAGAAGTT against H1f4 | -1.89 (inactive) |
| GGCAGAAAGCAGAAACAGUTT against Mok | -0.901 (inactive) |
| GGUGCCCAUAAUAGCCAUCTT against Polr2c | -1.02 (inactive) |
| GGCCAAAUGAAGUCAAAAGTT against Srsf12 | -0.212 (inactive) |
| GGUAUAAAGAACUCUGUCATT against Cep78 | -2.49 (active) |
| GGAUAAGAGAAAAACAGAATT against Ect2 | 0.141 (inactive) |
| GGGACAUUAUGCUUAUGACTT against Srsf7 | -0.513 (inactive) |
| GUUUUGUUUCAGAGCAGAATT against Olfr900 | -0.134 (inactive) |
| GGAGGAUCCUGCUAUUCCATT against 4930583K01Rik | -2.24 (active) |
| GGCUGUCCAGACUAGUUCUTT against Lsm14b | -0.317 (inactive) |
| GGUGCAGAAUCUCUCAUUGTT against Mrpl30 | -2.14 (active) |
| GCCACUUACACUUACUUGATT against Olfr1331 | -0.15 (inactive) |
| GGUCUAUGCGAUGCUAUACTT against Sarm1 | -0.508 (inactive) |
| UCCAUUUCGACCCUUGUACTT against Romo1 | -2.88 (active) |
| GAGGGUGUGCAUUCUUCUATT against Olfr1242 | -0.766 (inactive) |

| Sequence | z-score |
| --- | --- |
| GGUCAAUUCCCAUACCCUGTT against Tfr2 | -1.23 (inactive) |
| GGUAGAGAACCAUUUGCUGTT against Dtnbp1 | -0.376 (inactive) |
| GGACAAUGGUUCCUUGGAUTT against Cdc25c | 0.981 (inactive) |
| CCUAUGAGUCUUACGUGAATT against Cyp4x1 | 0.693 (inactive) |
| CCCGUUCGUGCAUGAGUUATT against Lpcat4 | 0.532 (inactive) |
| GGGAUGAUUUUGAGAUUUUTT against Dmpk | 2.74 (active) |
| GGUCCUGAAGAUACAUAUUTT against Taf2 | -2.42 (active) |
| GGCCUUGAGAGGCUAAUACTT against Spata20 | -1.27 (inactive) |
| GGGACUUAAGUGAAGUUCATT against Ogfod2 | 0.232 (inactive) |
| CCUGUGCCUCGUUUUAUUUTT against Fam161a | 0.807 (inactive) |
| GGGUUUUUUUAGAGAGAUUTT against Susd3 | -2.11 (active) |
| GGAUCCAGACUUAAGCUUATT against Zgpat | 2.57 (active) |
| CCCUCAACCAUUGUUCGAGTT against Rasal1 | -0.328 (inactive) |
| GGAUGUGUCAGGAAAAUAGTT against Ctsm | -0.176 (inactive) |
| ACUGUAUGAAGAGGAAACATT against Krt87 | -2.14 (active) |
| GCUGGAAUACGGAAAAUGGTT against Gbe1 | -1.56 (inactive) |
| GGCUUUCGGUUAUGACCAATT against Alas2 | -0.385 (inactive) |
| CCAGAUGUUGGAUAAAACGTT against Fbxw10 | -0.333 (inactive) |
| GGAGCUCGAAAAAUUUCAATT against Igfl3 | 2.13 (active) |
| GGUUUCAAGACAUUGAAAGTT against Arl14ep | -0.424 (inactive) |

Source: PubChem BioAssay AID1508600 (Functional Genomics Laboratory (NCATS/FGL), 2020)
